Each sequence was assayed against Interleukin-8 (IL8, CXCL8), C-terminal His-tagged (Homo sapiens, UniProt P10145 SEQ:1-72) (assay: competition; competition TR-FRET; G18C). Conditions: tags: C-terminal 6xHis (Sino Biological); ssRNA; 2'-F G, 2'-OMe A/C/U, 5' C6NH2, 3' idT.
Protocol: To better understand the sequence requirements and to confirm the stem structures of members of the Aptamer 3 family as determined from sequence covariation analysis from both the primary and secondary (degenerate) selections, a series of variants which included mutations and deletions to the predicted stems were synthesized and screened (Table 24). Activity of each of these variants were tested using a time resolved competition TR-FRET assay in which the labeled parent Aptamer 3 was competed with increasing concentrations of unlabeled variants for binding to IL8 (FIG. 14). Briefly, 2-fold dilutions of thermally equilibrated aptamers were made in TR-FRET Buffer (50 mM MOPS, pH 7.4, 125 mM NaCl, 5 mM KCl, 50 μM CHAPS, 0.1 mg/mL BSA, 1 mM CaCl₂, and 1 mM MgCl₂). 5 μL of aptamer or control solution was added to 5 μl mix of 10 nM C-terminal His-tagged-IL8, 60 nM ALEXA FLUOR® 647-labeled Aptamer, and 5 nM anti-His-Eu (Perkin Elmer) in a black wall low volume 384 well plate (Greiner). For control, 5 μl of 1000-fold excess of unlabeled parent aptamer or 5 μl TR-FRET buffer alone was added to the mix of ALEXA FLUOR® 647-labeled aptamer, His-IL8, and anti-His-Eu. The plate was covered with a plate seal and subsequently incubated in the dark for 1 hour at room temperature. The plate was read on a Biotek CYTATION™ 5 plate reader. […]
In the case of UGAUGACGGUAGAUUACCGGUAGAGUGACCGCAUCU, the binding signal is reported as over 10 fold worse than Aptamer 3.

— patent publication US20210230599, “STEM-LOOP COMPOSITIONS AND METHODS FOR INHIBITING INTERLEUKIN-8” (VITRISA THERAPEUTICS, INC., published 2021)
